# Test results from PubChem BioAssay (NCATS).
# Records with an inconclusive call do not appear. The source made the active and inactive calls. Unless noted, the call rests on the fitted dose curve; in most records, active means well fitted curve in the direction sought with a large enough effect; inconclusive means small, poorly fitted or top-dose-only effect, or another doubt; inactive means no such curve, though single readings can be large; an effect the other way counts as inactive or inconclusive.
# How the values were obtained:
# [1] = qHTS drug screen for cell cycle checkpoint inhibitors in PARPi-resistant BRCA-mutant ovarian cancer cell lines. (AID 1963452; calls by dose curve); conditions: PEO1/OlaR viability, CellTiter-Glo luminescence, 96 h, stronger effect = lower value
# How it was run: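 PEO1, PEO4 and PEO1/OlaR ovarian cancer cells, 600 per well, exposed 96 h at 37C to a dilution series. Viability read by CellTiter-Glo luminescence, normalized to DMSO and empty wells; activity summarized as Z-AUC.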
# [2] = qHTS profiling for inhibitors of Plasmodium falciparum proliferation (AID 504749);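 further: 0% = DMSO vehicle and full inhibition = artemisinin control; nearly all actives have a fitted effect of over 60% in size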; conditions: P. falciparum in erythrocytes, SYBR Green DNA, 72 h; series mostly up to 28.7 µM
# How it was run: (§1)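 P. falciparum-infected erythrocytes (0.3% parasitemia, 2.5% hematocrit final) were exposed to compounds for 72 h at 37 C in 5% CO2, then lysed with SYBR Green buffer overnight at room temperature; parasite DNA fluorescence was normalized to artemisinin and DMSO controls.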
# 3D7 = test: as above; conditions: P. falciparum in erythrocytes, SYBR Green DNA, 72 h; series mostly up to 28.7 µM
# How it was run: as §1
# 7G8 = test: as above; conditions: P. falciparum in erythrocytes, SYBR Green DNA, 72 h; series mostly up to 28.7 µM
# How it was run: as §1
# AA1029 = test: as above; conditions: P. falciparum in erythrocytes, SYBR Green DNA, 72 h; series mostly up to 28.7 µM
# How it was run: as §1
# AS120 = test: as above; conditions: P. falciparum in erythrocytes, SYBR Green DNA, 72 h; series mostly up to 28.7 µM
# How it was run: as §1
# ATS95 = test: as above; conditions: P. falciparum in erythrocytes, SYBR Green DNA, 72 h; series mostly up to 28.7 µM
# How it was run: as §1
# C2A = test: as above; conditions: P. falciparum in erythrocytes, SYBR Green DNA, 72 h; series mostly up to 28.7 µM
# How it was run: as §1
# CP185 = test: as above; conditions: P. falciparum in erythrocytes, SYBR Green DNA, 72 h; series mostly up to 28.7 µM
# How it was run: as §1
# CP191 = test: as above; conditions: P. falciparum in erythrocytes, SYBR Green DNA, 72 h; series mostly up to 28.7 µM
# How it was run: as §1
# CP192 = test: as above; conditions: P. falciparum in erythrocytes, SYBR Green DNA, 72 h; series mostly up to 28.7 µM
# How it was run: as §1
# CP194 = test: as above; conditions: P. falciparum in erythrocytes, SYBR Green DNA, 72 h; series mostly up to 28.7 µM
# How it was run: as §1
# CP201 = test: as above; conditions: P. falciparum in erythrocytes, SYBR Green DNA, 72 h; series mostly up to 28.7 µM
# How it was run: as §1
# CP203 = test: as above; conditions: P. falciparum in erythrocytes, SYBR Green DNA, 72 h; series mostly up to 28.7 µM
# How it was run: as §1
# CP211 = test: as above; conditions: P. falciparum in erythrocytes, SYBR Green DNA, 72 h; series mostly up to 28.7 µM
# How it was run: as §1
# [3] = Dual reporter qHTS for agonist of Pregnane X Receptor (hPXR) against the NCATS DSHEA and TCM libraries: Fluorescence readout (AID 1920058); conditions: PXR dual reporter cells; series mostly up to 40 µM; further: 0% is about no effect
# How it was run: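 hPXR-Luc HepG2 cells (2000/well) in phenol red-free medium with charcoal-stripped FBS attached for 5 h, then were exposed to compounds for about 24 h at 37 °C. Viability was read by CellTiter-Fluor fluorescence (Ex/Em 405/540 nm) after 1 h.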
# [4] = molecular target: Nuclear receptor subfamily 1 group I member 2 (Homo sapiens) (UniProt O75469); test: Dual reporter qHTS for agonist of Pregnane X Receptor (hPXR) against the NCATS DSHEA and TCM libraries: Luminescence readout (AID 1920059); conditions: hPXR dual reporter cells, luciferase luminescence agonist; series mostly up to 22 µM; further: 0% is about no effect
# Sequence of Nuclear receptor subfamily 1 group I member 2 (Homo sapiens) (O75469 whole entry, looked up): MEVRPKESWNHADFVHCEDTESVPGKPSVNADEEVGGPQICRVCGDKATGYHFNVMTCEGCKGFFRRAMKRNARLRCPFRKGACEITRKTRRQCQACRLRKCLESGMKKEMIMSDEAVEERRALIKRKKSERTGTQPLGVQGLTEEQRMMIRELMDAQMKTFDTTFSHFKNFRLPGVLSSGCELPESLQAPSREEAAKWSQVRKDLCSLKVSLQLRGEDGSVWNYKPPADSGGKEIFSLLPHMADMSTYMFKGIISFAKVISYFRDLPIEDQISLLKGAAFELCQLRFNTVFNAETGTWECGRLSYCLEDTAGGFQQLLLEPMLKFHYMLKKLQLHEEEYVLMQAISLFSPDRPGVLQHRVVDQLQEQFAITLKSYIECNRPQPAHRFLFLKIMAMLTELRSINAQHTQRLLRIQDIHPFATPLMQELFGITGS
# How it was run: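 hPXR-LucHepG2 cells in phenol red-free DMEM with 5% charcoal-stripped FBS, 2000 cells/well, attached 5 h, then exposed 24 h at 37C to compounds; rifampicin as positive agonist control (2.8 nM–92 uM). Luciferase luminescence read.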
# [5] = Dual reporter qHTS for antagonist of Pregnane X Receptor (hPXR) against the NCATS DSHEA and TCM libraries: Fluorescence Readout (AID 1920061); conditions: PXR dual reporter cells, antagonist mode; series mostly up to 40 µM; further: 0% is about no effect
# How it was run: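 hPXR-Luc HepG2 cells exposed 24 h at 37 C to compounds with 2 uM rifampicin in antagonist mode; luciferase luminescence measured by ONE-Glo, with CellTiter-Fluor viability read beforehand.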
# [6] = measured here: PEO1 parental Z-AUC
smiles,measurement,setting,value
O=C(COCC(=O)N1CCN(C(c2ccccc2)c2ccccc2)CC1)Nc1ccc(Cl)cc1C(=O)O,Z-AUC,[1],1.8 (inactive)
same,Z-AUC,[1]; [6],1.44
same,Z-AUC,[1]; measured here: PEO4 Z-AUC,1.34
CCC(CC)CC1(C(=O)Nc2ccccc2SC(=O)C(C)C)CCCCC1,Z-AUC,[1],-0.732 (inactive)
same,Z-AUC,[1]; [6],-0.887
same,Z-AUC,[1]; measured here: PEO4 Z-AUC,-0.923
Cc1ncc(NC(=O)c2ccc(CN3CCN(C)CC3)c(C(F)(F)F)c2)cc1Nc1nccc(-c2cccnc2)n1,Z-AUC,[1],0.889 (inactive)
same,Z-AUC,[1]; [6],-0.0515
same,Z-AUC,[1]; measured here: PEO4 Z-AUC,-0.0456
Cc1ncc(Cl)cc1NCc1ccc(C(=O)NC(CC2CCCC2)C(=O)NC2CC2)s1 (stereo not drawn),Z-AUC,[1],-0.347 (inactive)
same,Z-AUC,[1]; [6],-0.204
same,Z-AUC,[1]; measured here: PEO4 Z-AUC,0.18
N#Cc1ccc(C2CCCc3cncn32)cc1 (stereo not drawn),Z-AUC,[1],0.659 (inactive)
same,Z-AUC,[1]; [6],0.67
same,Z-AUC,[1]; measured here: PEO4 Z-AUC,0.567
Nc1ncnc2c1C(=O)N(c1ccc(C3CCC(CC(=O)O)CC3)cc1)CCO2 (stereo not drawn),Z-AUC,[1],0.276 (inactive)
same,Z-AUC,[1]; [6],0.0726
same,Z-AUC,[1]; measured here: PEO4 Z-AUC,0.138
O=C1NC(=O)/C(=C/c2cccc(C(F)(F)F)c2)S1,Z-AUC,[1],0.536 (inactive)
same,Z-AUC,[1]; [6],0.151
same,Z-AUC,[1]; measured here: PEO4 Z-AUC,0.0196
CCCCOc1nc(N)c2c(n1)N(Cc1cccc(CN3CCCC3)c1)CC(=O)N2,Z-AUC,[1],-0.393 (inactive)
same,Z-AUC,[1]; [6],-0.969
same,Z-AUC,[1]; measured here: PEO4 Z-AUC,-0.664
CCc1cccc2c3c([nH]c12)[C@@](CC)(CC(=O)O)OCC3,outcome,[2],inactive
same,outcome,3D7,inactive
same,outcome,7G8,inactive
same,outcome,AA1029,inactive
same,outcome,AS120,inactive
same,outcome,ATS95,inactive
same,outcome,C2A,inactive
same,outcome,CP185,inactive
same,outcome,CP191,inactive
same,outcome,CP192,inactive
same,outcome,CP194,inactive
same,outcome,CP201,inactive
same,outcome,CP203,inactive
same,outcome,CP211,inactive
COCCCc1sc(-c2ccccc2)nc1C(=O)Nc1ccccc1-c1nc2cc(CN3CCCC3)cnc2s1,Z-AUC,[1],0.0751 (inactive)
same,Z-AUC,[1]; [6],-0.146
same,Z-AUC,[1]; measured here: PEO4 Z-AUC,0.43
Cc1ccccc1-n1nc(-c2c(-c3ccc(F)cc3)nn3c2NC[C@@H](CO)C3)ccc1=O,Z-AUC,[1],0.0215 (inactive)
same,Z-AUC,[1]; [6],0.2
same,Z-AUC,[1]; measured here: PEO4 Z-AUC,0.209
Cc1c(F)cc(C(=O)NC2CC2)cc1-c1ccc(C(=O)NCC(C)(C)C)cn1,Z-AUC,[1],0.819 (inactive)
same,Z-AUC,[1]; [6],0.354
same,Z-AUC,[1]; measured here: PEO4 Z-AUC,0.681
O=C(OCC1=C[C@@H](O)[C@@H]2C=CO[C@@H](O[C@@H]3O[C@H](CO)[C@@H](O)[C@H](O)[C@H]3O)[C@H]12)c1ccc(O)cc1,outcome,[3],inactive
same,Potency,[4],inactive
same,outcome,[5],inactive
CNc1nc(C)nc(N[C@H]2CCC[C@@H](C(=O)NCc3ccc(C#N)cc3C(F)(F)F)C2)n1,Z-AUC,[1],-0.0725 (inactive)
same,Z-AUC,[1]; [6],0.695
same,Z-AUC,[1]; measured here: PEO4 Z-AUC,1.22
